Data published in PubChem BioAssay AID1159580 (chemical genetic matrix, 2015).
Several values for one entry are separate records, joined by “and”; a condition that tells them apart may be missing. Identical values can stand only once. The campaign covered roughly 5,500 compounds. About 2,000 (36%) were called active. Another 18% or so got no clear call; they are omitted. No stated cut-off is given here; in the data, active means normalized growth mostly below about 0.91 (no sharp cut-off); inconclusive means no clear call, values can overlap the other calls; inactive means mostly above about 0.92. The list shows a part of the results.

Assay: chemical genetic growth profiling, strain panel (AID 1159580);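 further: tested at 20 µM; growth read once vehicle control cultures reached saturation at 30 °C; 1 = growth at the plate median or of vehicle wells; lower values mean less growth of the strain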
Settings: S. cerevisiae deletion strains, growth OD

Measured: normalized growth

CC1(C)S[C@@H]2C(N3C(=O)[C@@H](c4ccccc4)NC3(C)C)C(=O)N2[C@H]1C(=O)O (some centres not stated)
inactive: locus YAL021C, strain ccr4, active compounds read low 1.03 | locus YAL026C, strain drs2, active compounds read low 1.02 | locus YAL030W, strain snc1, active compounds read low 1 | locus YBL061C, strain skt5, active compounds read low 1.02 | locus YBR009C, strain hhf1, active compounds read low 1.03 | locus YBR021W, strain FUR4, active compounds read low 0.994 | locus YBR023C, strain chs3, active compounds read low 1.04 | locus YBR171W, strain sec66, active compounds read low 1.04 | locus YBR229C, strain ROT2, active compounds read low 1.01 | locus YBR231C, strain swc5, active compounds read low 0.975 | locus YBR279W, strain paf1, active compounds read low 1.02 | locus YCL011C, strain gbp2, active compounds read low 1.03 | locus YCL016C, strain dcc1, active compounds read low 1.06 | locus YCL029C, strain bik1, active compounds read low 1.02 | locus YCL061C, strain MRC1, active compounds read low 1.03 | locus YCL069W, strain vba3, active compounds read low 1.02 | locus YCR088W, strain abp1, active compounds read low 1.02 | locus YDL005C, strain med2, active compounds read low 1.02 | locus YDL035C, strain GPR1, active compounds read low 1 | locus YDL040C, strain nat1, active compounds read low 1.01 | locus YDL074C, strain BRE1, active compounds read low 1.02 | locus YDL101C, strain DUN1, active compounds read low 1.01 | locus YDL185W, strain tfp1, active compounds read low 1.02 | locus YDL192W, strain arf1, active compounds read low 1.03 | locus YDR001C, strain nth1, active compounds read low 1.01 | locus YDR069C, strain doa4, active compounds read low 0.977 | locus YDR101C, strain arx1, active compounds read low 1.01 | locus YDR137W, strain rgp1, active compounds read low 1.11 | locus YDR159W, strain sac3, active compounds read low 0.958 | locus YDR162C, strain NBP2, active compounds read low 1 | locus YDR195W, strain ref2 1.01 | locus YDR297W, strain sur2, active compounds read low 0.98 | locus YDR318W, strain mcm21, active compounds read low 1.02 | locus YDR334W, strain swr1, active compounds read low 1.02 | locus YDR335W, strain msn5, active compounds read low 0.989 | locus YDR388W, active compounds read low 1.03 | locus YDR392W, strain spt3, active compounds read low 0.952 | locus YDR502C, strain sam2, active compounds read low 1.03 | locus YEL003W, strain gim4, active compounds read low 1.02 | locus YEL037C, strain rad23, active compounds read low 1.02 | locus YEL061C, strain CIN8 (second series), active compounds read low 1.02 | locus YEL061C, strain CIN8, active compounds read low 1.01 | locus YER015W, strain faa2, active compounds read low 1 | locus YER016W, strain bim1, active compounds read low 1.01 | locus YER110C, active compounds read low 1.04 | locus YER111C, strain swi4, active compounds read low 1.03 | locus YER155C, strain BEM2 (second series), active compounds read low 0.975 | locus YER155C, strain BEM2, active compounds read low 1 | locus YER167W, strain BCK2, active compounds read low 1 | locus YFR010W, strain ubp6, active compounds read low 1.03 | locus YGL078C, strain dbp3, active compounds read low 1.03 | locus YGL086W, strain mad1, active compounds read low 0.996 | locus YGL167C, strain pmr1, active compounds read low 1.02 | locus YGL173C, strain kem1, active compounds read low 1.03 | locus YGL227W, strain vid30, active compounds read low 1.02 | locus YGL240W, strain doc1, active compounds read low 0.972 | locus YGL248W, strain PDE1, active compounds read low 1.01 | locus YGL253W, strain hxk2, active compounds read low 1.02 | locus YGR078C, strain PAC10, active compounds read low 1 | locus YGR135W, strain pre9, active compounds read low 1.04 | locus YGR252W, strain gcn5, active compounds read low 1.01 | locus YHR013C, strain ard1, active compounds read low 1.06 | locus YHR027C, strain rpn1, active compounds read low 1.02 | locus YHR030C, strain SLT2, active compounds read low 1.01 and 0.988 | locus YHR079C, strain IRE1 (second series), active compounds read low 1.02 | locus YHR079C, strain IRE1, active compounds read low 0.979 | locus YHR094C, strain hxt1, active compounds read low 1.03 | locus YHR129C, strain ARP1, active compounds read low 0.995 | locus YHR142W, strain chs7, active compounds read low 1.05 | locus YHR200W, strain rpn10, active compounds read low 1.03 | locus YIL066C, strain RNR3, active compounds read low 1 | locus YIL073C, strain SPO22, active compounds read low 1.06 | locus YIL125W, strain kgd1, active compounds read low 1.02 | locus YIR030C, strain dcg1, active compounds read low 1.03 | locus YJL092W, strain hpr5, active compounds read low 1.02 | locus YJL095W, strain BCK1 (second series), active compounds read low 0.987 | locus YJL095W, strain BCK1, active compounds read low 1.02 and 0.98 | locus YJL115W, strain asf1, active compounds read low 1.02 | locus YJL129C, strain trk1, active compounds read low 1.04 | locus YJL134W, strain LCB3, active compounds read low 1.01 | locus YJL154C, strain vps35, active compounds read low 1.02 | locus YJL164C, strain tpk1, active compounds read low 1.04 | locus YJL166W, strain qcr8, active compounds read low 1.02 | locus YJL168C, strain set2, active compounds read low 1.03 | locus YJL187C, strain SWE1 (second series), active compounds read low 1 | locus YJL187C, strain SWE1, active compounds read low 0.974 | locus YJR066W, strain TOR1, active compounds read low 0.944 | locus YKL009W, strain mrt4, active compounds read low 0.99 | locus YKL068W, active compounds read low 1.01 | locus YKL085W, strain MDH1 (second series), active compounds read low 1.02 | locus YKL085W, strain MDH1, active compounds read low 1.02 | locus YKL160W, strain elf1, active compounds read low 1.05 | locus YKR001C, strain vps1, active compounds read low 1.04 | locus YKR026C, strain gcn3, active compounds read low 1.02 | locus YKR091W, strain srl3, active compounds read low 1.02 | locus YLL001W, strain dnm1, active compounds read low 1.04 | locus YLL026W, active compounds read low 1.02 | locus YLL041C, strain sdh2, active compounds read low 1 | locus YLR027C, strain aat2, active compounds read low 1 | locus YLR039C, strain RIC1, active compounds read low 1.03 | locus YLR058C, strain SHM2, active compounds read low 1.01 | locus YLR102C, strain apc9, active compounds read low 1.03 | locus YLR113W, strain HOG1, active compounds read low 1 | locus YLR221C, strain rsa3, active compounds read low 1.03 | locus YLR258W, strain gsy2, active compounds read low 0.999 | locus YLR262C, strain YPT6 (second series), active compounds read low 1.11 | locus YLR262C, strain YPT6, active compounds read low 1.05 | locus YLR268W, strain sec22, active compounds read low 1.02 | locus YLR320W, strain mms22, active compounds read low 1.08 | locus YLR330W, strain CHS5, active compounds read low 1 | locus YLR342W, strain FKS1 (second series), active compounds read low 0.997 | locus YLR342W, strain FKS1, active compounds read low 1.03 | locus YLR357W, strain rsc2, active compounds read low 1.01 | locus YLR370C, strain arc18, active compounds read low 1 | locus YLR371W, strain rom2, active compounds read low 1.01 | locus YLR384C, strain iki3, active compounds read low 1.02 | locus YLR418C, strain cdc73, active compounds read low 1.03 | locus YML016C, strain PPZ1, active compounds read low 1.01 | locus YML032C, strain rad52, active compounds read low 1.02 | locus YML120C, strain ndi1, active compounds read low 1.05 | locus YML124C, strain tub3, active compounds read low 1.02 | locus YMR058W, strain fet3, active compounds read low 1.01 | locus YMR078C, strain ctf18, active compounds read low 1.03 | locus YMR125W, strain sto1, active compounds read low 1.03 | locus YMR129W, active compounds read low 1.02 | locus YMR205C, strain PFK2, active compounds read low 0.992 | locus YMR223W, strain ubp8, active compounds read low 1.04 | locus YMR231W, strain pep5, active compounds read low 1.02 | locus YMR263W, strain SAP30, active compounds read low 1 | locus YMR307W, strain GAS1, active compounds read low 1.01 | locus YNL067W, strain RPL9B, active compounds read low 1.01 | locus YNL071W, strain lat1, active compounds read low 1.03 | locus YNL183C, strain NPR1, active compounds read low 0.95 | locus YNL209W, strain ssb2, active compounds read low 1.02 | locus YNL233W, strain BNI4, active compounds read low 1 | locus YNL248C, strain rpa49, active compounds read low 1.03 | locus YNL250W, strain rad50, active compounds read low 1.05 | locus YNL271C, strain bni1, active compounds read low 1.04 | locus YNL298W, strain CLA4, active compounds read low 1.04 | locus YNL307C, strain MCK1, active compounds read low 1.03 | locus YNL322C, strain KRE1 (second series), active compounds read low 1.05 | locus YNL322C, strain KRE1, active compounds read low 1 | locus YNR049C, strain mso1, active compounds read low 0.993 | locus YNR052C, strain pop2, active compounds read low 1.02 | locus YOL006C, strain TOP1, active compounds read low 1.03 | locus YOL012C, strain htz1 0.716 | locus YOL147C, strain pex11, active compounds read low 1.03 | locus YOR001W, strain rrp6, active compounds read low 1.01 | locus YOR061W, strain CKA2, active compounds read low 1.01 | locus YOR069W, strain VPS5, active compounds read low 1 | locus YOR070C, strain gyp1, active compounds read low 1.03 | locus YOR080W, strain dia2, active compounds read low 1.05 | locus YOR083W, strain WHI5, active compounds read low 1.03 | locus YOR106W, strain vam3, active compounds read low 1.02 | locus YOR136W, strain idh2, active compounds read low 1.03 | locus YOR144C, strain elg1, active compounds read low 1.02 | locus YOR184W, strain ser1, active compounds read low 1.05 | locus YOR231W, strain MKK1, active compounds read low 0.997 | locus YOR265W, strain rbl2, active compounds read low 1.03 | locus YOR270C, strain vph1, active compounds read low 1.08 | locus YOR290C, strain snf2, active compounds read low 0.962 | locus YOR316C, strain cot1, active compounds read low 1.03 | locus YPL051W, strain arl3, active compounds read low 1.04 | locus YPL078C, strain atp4, active compounds read low 1.03 | locus YPL106C, strain sse1, active compounds read low 1.01 | locus YPL240C, strain hsp82, active compounds read low 0.985 | locus YPL256C, strain CLN2, active compounds read low 0.982 | locus YPR119W, strain clb2, active compounds read low 1.03 | locus YPR141C, strain kar3, active compounds read low 1.03 | locus YPR163C, strain tif3, active compounds read low 1.04 | locus YPR167C, strain met16, active compounds read low 1.02 | strain wtn01, active compounds read low 1.04
